Inconclusive results are not listed. Calls of active or inactive are those of the source. Calls follow the shape of the dose curve; as a rule, active = well fitted curve in the direction sought with a large enough effect; inconclusive = small, poorly fitted or top-dose-only effect, or another doubt; inactive = no such curve, though single readings can be large; an effect the other way counts as inactive or inconclusive.
Experiments:
[1] = molecular target: Cytochrome P450 2D6 (Homo sapiens) (UniProt P10635); assay: qHTS Assay for Inhibitors and Substrates of Cytochrome P450 2D6 (AID 891); also: potency is read from the fitted curve at half-maximal effect; nearly all actives have a fitted effect of over 60% in size
In short: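 Human CYP2D6 (5 nM) with 30 uM Luciferin-ME EGE (at Km) in 100 mM KPO4, compound preincubated 10 min, then NADPH regeneration system for 60 min at room temperature. Luciferin read by luminescence; normalized to 1.43 uM quinidine.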

[2] = molecular target: ATP-dependent 6-phosphofructokinase (Trypanosoma brucei brucei) (UniProt O15648); assay: qHTS Assay to Find Inhibitors of T. brucei phosphofructokinase: hit validation (AID 492961);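 also: luminescence reports ADP formed as PFK phosphorylates fructose-6-phosphate with ATP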
In short: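 ADP-Glo luminescence read-out of ADP formed by 1.25 nM PFK from 0.1 mM ATP and 0.5 mM F6P (TEA pH 8.0, 45 min, RT). Compounds titrated; activity normalized to no-enzyme and full-enzyme controls.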

CP194 = assay: qHTS profiling for inhibitors of Plasmodium falciparum proliferation (AID 504749); also: nearly all actives have a fitted effect of over 60% in size; also: potency is read from the fitted curve at half-maximal effect; details: P. falciparum in erythrocytes, SYBR Green DNA, 72 h; series mostly up to 12.8 µM
In short: (§1)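 Infected RBCs, 0.3% parasitemia/2.5% Hct final; cpd 72 h, 37 C, 5% CO2; lysis buffer with saponin/triton/SYBR Green I, o/n RT dark; FI 485/535; norm. to artemisinin (0.29 uM) and DMSO.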

CP211 = assay: as above; details: P. falciparum in erythrocytes, SYBR Green DNA, 72 h; series mostly up to 12.8 µM
In short: as §1

CP215 = assay: as above; details: P. falciparum in erythrocytes, SYBR Green DNA, 72 h; series mostly up to 12.8 µM
In short: as §1

CP260 = assay: as above; details: P. falciparum in erythrocytes, SYBR Green DNA, 72 h; series mostly up to 12.8 µM
In short: as §1

CP269 = assay: as above; details: P. falciparum in erythrocytes, SYBR Green DNA, 72 h; series mostly up to 12.8 µM
In short: as §1

CP291 = assay: as above; details: P. falciparum in erythrocytes, SYBR Green DNA, 72 h; series mostly up to 12.8 µM
In short: as §1

CP315 = assay: as above; details: P. falciparum in erythrocytes, SYBR Green DNA, 72 h; series mostly up to 12.8 µM
In short: as §1

CP335 = assay: as above; details: P. falciparum in erythrocytes, SYBR Green DNA, 72 h; series mostly up to 12.8 µM
In short: as §1

GB4 = assay: as above; details: P. falciparum in erythrocytes, SYBR Green DNA, 72 h; series mostly up to 12.8 µM
In short: as §1

P94_40 = assay: as above; details: P. falciparum in erythrocytes, SYBR Green DNA, 72 h; series mostly up to 12.8 µM
In short: as §1

PC26 = assay: as above; details: P. falciparum in erythrocytes, SYBR Green DNA, 72 h; series mostly up to 12.8 µM
In short: as §1

[3] = S16 Schwann cell PMP22 intronic element firefly luciferase assay (AID 624032); also: nearly all actives have a fitted effect of over 30% in size
In short: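 Luciferase reporter of PMP22 intronic-element expression in stably transfected S16 rat Schwann cells, read by ONE-Glo luminescence after 24 h compound exposure at 37 C. Activity scaled between DMSO (0%) and positive-control PTC124; concentration-effect curves quality-classified.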

CP237 = assay: qHTS profiling for inhibitors of Plasmodium falciparum proliferation (AID 504749); also: nearly all actives have a fitted effect of over 60% in size; also: potency is read from the fitted curve at half-maximal effect; details: P. falciparum in erythrocytes, SYBR Green DNA, 72 h; series mostly up to 12.8 µM
In short: as §1

DFO2036 = assay: as above; details: P. falciparum in erythrocytes, SYBR Green DNA, 72 h; series mostly up to 12.8 µM
In short: as §1

[4] = molecular target: Cytochrome P450 2C9 (Homo sapiens) (UniProt P11712); assay: qHTS Assay for Inhibitors and Substrates of Cytochrome P450 2C9 (AID 883); also: nearly all actives have a fitted effect of over 60% in size; also: potency is read from the fitted curve at half-maximal effect
In short: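 Luminescent read-out of deoxyluciferin hydroxylation, normalized to 57uM sulphaphenazole (AC100). Reaction: 10nM enzyme, 100uM Luciferin-H (equal to KM), 25mM KPO4, 10 min compound preincubation, then 60 min with NADPH regeneration, both at 37C.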

[5] = molecular target: Cytochrome P450 3A4 (Homo sapiens) (UniProt P08684); assay: qHTS Assay for Activators of Cytochrome P450 3A4 (AID 885); also: nearly all actives have a fitted effect of over 65% in size
In short: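 20nM CYP3A4 + 25uM Luciferin-PPXE (=KM), 200mM KPO4; cpd 10 min RT; NADPH regen, 60 min RT; stop w/ detection buffer, 20 min; luminescence. Normalized to 57 uM ketoconazole.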

Measured: Potency

Sequence of Cytochrome P450 2C9 (Homo sapiens) (P11712 whole entry, looked up): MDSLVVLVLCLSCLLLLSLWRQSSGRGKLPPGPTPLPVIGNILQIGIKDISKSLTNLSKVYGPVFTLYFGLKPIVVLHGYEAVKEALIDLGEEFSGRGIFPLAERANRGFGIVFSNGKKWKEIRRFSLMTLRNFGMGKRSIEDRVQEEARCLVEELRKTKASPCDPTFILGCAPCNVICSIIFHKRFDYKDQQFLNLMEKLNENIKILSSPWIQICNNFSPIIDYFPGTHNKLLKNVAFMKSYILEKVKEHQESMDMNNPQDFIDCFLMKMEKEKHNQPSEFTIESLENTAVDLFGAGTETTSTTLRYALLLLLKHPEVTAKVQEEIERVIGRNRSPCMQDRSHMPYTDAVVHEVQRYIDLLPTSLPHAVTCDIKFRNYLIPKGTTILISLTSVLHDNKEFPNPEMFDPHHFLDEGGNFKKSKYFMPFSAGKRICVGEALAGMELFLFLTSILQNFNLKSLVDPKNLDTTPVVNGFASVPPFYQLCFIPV
Sequence of Cytochrome P450 3A4 (Homo sapiens) (P08684 whole entry, looked up): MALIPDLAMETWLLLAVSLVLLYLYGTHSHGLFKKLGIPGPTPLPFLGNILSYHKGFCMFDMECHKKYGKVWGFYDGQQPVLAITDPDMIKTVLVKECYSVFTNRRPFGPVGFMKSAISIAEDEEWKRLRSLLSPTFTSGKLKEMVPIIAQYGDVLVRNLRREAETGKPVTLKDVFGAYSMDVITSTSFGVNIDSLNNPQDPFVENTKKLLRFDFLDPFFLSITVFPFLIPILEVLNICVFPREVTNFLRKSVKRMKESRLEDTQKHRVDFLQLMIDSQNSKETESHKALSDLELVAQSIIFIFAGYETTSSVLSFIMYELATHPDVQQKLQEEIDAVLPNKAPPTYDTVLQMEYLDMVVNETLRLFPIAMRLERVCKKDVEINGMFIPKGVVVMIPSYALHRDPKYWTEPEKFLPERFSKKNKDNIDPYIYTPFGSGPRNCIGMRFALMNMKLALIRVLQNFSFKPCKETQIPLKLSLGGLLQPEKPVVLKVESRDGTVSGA
Sequence of ATP-dependent 6-phosphofructokinase (Trypanosoma brucei brucei) (O15648 whole entry, looked up): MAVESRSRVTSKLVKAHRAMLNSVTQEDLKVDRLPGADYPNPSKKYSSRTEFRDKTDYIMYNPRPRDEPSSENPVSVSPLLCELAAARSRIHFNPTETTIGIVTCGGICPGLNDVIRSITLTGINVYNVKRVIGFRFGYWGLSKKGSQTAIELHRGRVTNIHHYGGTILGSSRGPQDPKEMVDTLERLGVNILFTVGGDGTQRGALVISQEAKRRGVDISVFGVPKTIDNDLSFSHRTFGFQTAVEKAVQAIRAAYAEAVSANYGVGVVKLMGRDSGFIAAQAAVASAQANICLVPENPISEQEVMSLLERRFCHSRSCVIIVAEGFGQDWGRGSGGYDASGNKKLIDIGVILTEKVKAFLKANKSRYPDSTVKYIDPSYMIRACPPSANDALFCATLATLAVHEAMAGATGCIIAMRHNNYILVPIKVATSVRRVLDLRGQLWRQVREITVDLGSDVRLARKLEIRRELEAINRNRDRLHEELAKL
Sequence of Cytochrome P450 2D6 (Homo sapiens) (P10635 whole entry, looked up): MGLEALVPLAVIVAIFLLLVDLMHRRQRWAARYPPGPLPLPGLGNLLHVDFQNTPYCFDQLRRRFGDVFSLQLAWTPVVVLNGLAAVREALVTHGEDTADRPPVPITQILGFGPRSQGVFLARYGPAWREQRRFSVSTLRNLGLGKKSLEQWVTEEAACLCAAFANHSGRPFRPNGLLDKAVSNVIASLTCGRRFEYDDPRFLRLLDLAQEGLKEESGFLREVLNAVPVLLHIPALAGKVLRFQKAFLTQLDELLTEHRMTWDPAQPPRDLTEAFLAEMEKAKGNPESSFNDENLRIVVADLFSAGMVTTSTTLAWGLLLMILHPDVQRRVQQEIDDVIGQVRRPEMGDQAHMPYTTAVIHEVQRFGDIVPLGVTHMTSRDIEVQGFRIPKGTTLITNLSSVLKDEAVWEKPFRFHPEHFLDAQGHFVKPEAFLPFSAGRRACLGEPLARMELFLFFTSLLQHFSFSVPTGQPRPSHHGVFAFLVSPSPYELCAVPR

CCCC[C@H](CC)CN1CN(C[C@@H](CC)CCCC)CC(C)(N)C1
inactive: [2] | CP194 | CP211 | CP215 | CP269 | CP291 | CP315 | CP335 | GB4 | P94_40 | PC26
active: [1] 1.26 µM | CP260 3.55 µM

C[C@H]1CC[C@]2(OC1)O[C@@H]1C[C@@H]3[C@@H]4CC[C@H]5C[C@@H](O)CC[C@]5(C)[C@@H]4CC(=O)[C@@]3(C)[C@H]1[C@@H]2C
inactive: [2] | [3] | CP194 | CP211 | CP215 | CP237 | CP260 | CP269 | CP291 | CP315 | CP335 | DFO2036 | GB4 | P94_40 | PC26

Nc1ccn([C@@H]2CC[C@H](CO)O2)c(=O)n1
inactive: [4]

Nc1ccccc1S(N)(=O)=O
inactive: [4]

CCOC(=O)C1=C(C)NC(C)=C(C(=O)OC)[C@@H]1c1cccc([N+](=O)[O-])c1
active: [4] 0.316 µM
inactive: [5]

CC(C)(C)CC(C)(C)c1ccc(OCOCCOCCO)c(Cc2cc(C(C)(C)CC(C)(C)C)cc(Cc3cc(C(C)(C)CC(C)(C)C)ccc3OCOCCOCCO)c2OCOCCOCCO)c1
inactive: [5]

C#C[C@]1(O)CC[C@@H]2[C@H]3CCc4cc(OC)ccc4[C@@H]3CC[C@@]21C
inactive: [5]

COCC(=O)Nc1c(I)c(C(=O)NC[C@@H](O)CO)c(I)c(C(=O)N(C)C[C@@H](O)CO)c1I
inactive: [2] | [3] | CP194 | CP211 | CP215 | CP237 | CP260 | CP269 | CP291 | CP315 | CP335 | DFO2036 | GB4 | P94_40 | PC26

CCC[C@@H]1O[C@@H]2C[C@@H]3[C@H]4CCC5=CC(=O)C=C[C@@]5(C)[C@H]4[C@H](O)C[C@@]3(C)[C@@]2(C(=O)CO)O1
active: CP215 15.1 µM | CP335 10.7 µM | P94_40 11.2 µM | PC26 7.57 µM
inactive: [2]

CC(=O)C[C@H](c1ccc([N+](=O)[O-])cc1)c1c(O)c2ccccc2oc1=O
inactive: [2] | CP194 | CP211 | CP215 | CP237 | CP260 | CP269 | CP291 | CP315 | CP335 | DFO2036 | GB4 | P94_40 | PC26
active: [4] 0.631 µM

COC(=O)C1=C(C)NC(C)=C(C(=O)OC(C)C)[C@H]1c1cccc2nonc12
inactive: DFO2036

— PubChem BioAssay (NCATS)
